Compound activity as filed in PubChem BioAssay.
FXN GAA850 act – increases GAA850 frataxin promoter reporter activity. 360,000 compounds, 0.56% hits. HEK293 lucGAA850 FXN promoter luciferase reporter, 24 h; percent of 10 µM SAHA response. activation, % at 6 µM;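 active = activation above the average of all compounds screened plus 3 SD, cutoff fixed separately per campaign, cut at about 7.5% in these data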;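 also: 0% = DMSO wells and 100% = 10 µM SAHA wells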
hgDAF12 agonist – activates the H. glycines DAF-12 receptor ligand-binding domain; HEK293 GAL4-hgDAF12 UAS-luciferase reporter, agonist luminescence; normalized to butyrate control; activation, % at 6.8 µM; 370,000 compounds, 1.8% hits; AID 687014;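 active = activation above a cutoff set at the mean of all screened compounds plus 3 SD, cut at about 10% in these data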;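 also: 0% = DMSO wells and 100% = sodium butyrate wells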
DAX1 inh-1 – DAX1 (NR0B1) inhibition, primary screen. HEK293T StAR-luciferase reporter, SF-1/DAX-1 repression relief. inhibition, % at 6.8 µM. 370,000 compounds, 1.1% hits;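 active = inhibition above the mean over all tested compounds plus 3 SD, cut at about 3.6% in these data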;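 also: 0% = DAX-1 cells with DMSO and 100% = cells lacking DAX-1 with DMSO; higher inhibition means more luminescence from relief of DAX-1 repression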
ssDAF-12 act – activates DAF-12 receptor from parasite S. stercoralis; activation, % at 6.8 µM; HEK293 ssDAF-12/GRIP1 lit1-tk-luc reporter, luminescence; % of 3 µM dafachronic acid response; AID 652126; 370,000 compounds, 1% hits;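 active = activation above the mean over all tested compounds plus 3 SD, cut at about 0.9% in these data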;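 also: 0% = DMSO-only wells and 100% = 3 µM delta7-dafachronic acid wells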
DAX1 inh-2 – inhibits human nuclear receptor DAX1; HEK293 Gal4-DAX1 luciferase reporter, luminescence; 340,000 compounds, 0.99% hits; inhibition, % at 6.75 µM;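 active = inhibition above the mean over all tested compounds plus 3 SD, cut at about 4.2% in these data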;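 also: 0% = DAX1-transfected cells with DMSO and 100% = empty-vector control cells with DMSO; inhibition shows as a rise in luminescence from relieved DAX1 repression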
Target sequence (P51843 207-470 limits assumed): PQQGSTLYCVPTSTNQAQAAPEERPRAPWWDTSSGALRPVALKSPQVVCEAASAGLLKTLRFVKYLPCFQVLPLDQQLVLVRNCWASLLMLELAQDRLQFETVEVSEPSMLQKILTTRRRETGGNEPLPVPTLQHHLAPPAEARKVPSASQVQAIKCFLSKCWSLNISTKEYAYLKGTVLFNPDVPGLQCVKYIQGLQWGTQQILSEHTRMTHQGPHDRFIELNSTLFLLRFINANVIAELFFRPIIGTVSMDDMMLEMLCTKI
hcDAF-12 act – activators of H. contortus DAF-12 nuclear receptor | 370,000 compounds, 1.4% hits | activation, % at 6.8 µM | HEK293 hcDAF-12 lit1-tk-luc reporter, luminescence; 0% DMSO, 100% Δ7-dafachronic acid | AID 652067;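 active = activation above the mean of all tested compounds plus 3 SD, cut at about 5.5% in these data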;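 also: 100% = response to 3 µM Δ7-dafachronic acid high control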
GAA30 counter – GAA30 FXN promoter activation counter-screen; 1,900 compounds, 66% hits; shares compounds with FXN GAA850 act; HEK293 lucGAA30 FXN promoter luciferase, 24 h; DMSO = 0%, 5 µM ipriflavone = 100%; activation, % at 6 µM;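 active = mean activation above the mean of solvent-only control wells plus 3 SD, cut at about 22% in these data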;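 also: counterscreen of GAA850 promoter hits where activity marks nonselective or luminescence artifacts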
FXN GAA850 conf – GAA850 FXN promoter activation confirmation; activation, % at 6 µM; HEK293 lucGAA850 FXN promoter luciferase reporter, 24 h; 100% = activation by SAHA; 1,900 compounds, 86% hits; shares compounds with FXN GAA850 act; AID 588351;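 active = mean activation above a set limit taken from the primary screen, cut at about 8% in these data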;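 also: 0% = DMSO wells and 100% = 10 µM SAHA wells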
* = called active by the depositor; . = no result shown; ! = a repeat was not active. Hits are enriched below; roughly 4.5% of the tested compounds scored in any of these assays.

SMILES	FXN GAA850 act	hgDAF12 agonist	DAX1 inh-1	ssDAF-12 act	DAX1 inh-2	hcDAF-12 act	GAA30 counter	FXN GAA850 conf
Cc1nn(-c2ccccc2)c(C)c1/C=N\N1CCN(Cc2ccccc2Cl)CC1	.	-0.7	-0.9	-1.2	.	-3.8	.	.
COc1cc(/C=C(\C#N)c2nc3ccccc3[nH]2)ccc1OC(=O)c1ccco1	7.8*	5.3	-0.1	-0.8	0.4	-0.8	119.4*	35.5*
Cc1nn2c(N)c(C#N)cnc2c1-c1ccc(Cl)cc1	4.7	-0.4	0.8	-0.7	0.7	1.8	.	.
CN(C)CCNc1ccc2ncn3c4ccc(O)cc4c(=O)c1c23	8.4*	-7.0	-6.2	-0.9	-2.1	-0.8	-41.6	25.6*
Cc1ccccc1CSc1nnc2ccc(-c3ccncc3)nn12	7.7*	0.0	-0.1	-0.6	1.3	0.1	29.6*	12.5*
COC(=O)[C@@H](Cc1c[nH]c2ccccc12)NC(=O)c1cc(=O)[nH]c2ccccc12	-0.8	6.4	-0.3	-1.5	0.8	0.7	.	.
Cc1ccc(-n2c(SCc3nc4ccccc4[nH]3)nnc2-c2ccccn2)cc1	.	-0.9	-0.3	-1.1	.	-2.5	.	.
CCNS(=O)(=O)c1ccc(CCC(=O)N2CCN(c3cccc(Cl)c3)CC2)cc1	2.0	-1.8	-0.4	-0.7	-1.7	-2.3	.	.
COc1ccc(Nc2nc(N)nc(CSC(=S)N3CCOCC3)n2)cc1	7.6*	5.4	1.2	-1.0	2.2	0.5	83.4*	32.5*
COC(=O)[C@@]1(C)[C@H]2C(=O)N(Cc3ccccc3)C(=O)[C@H]2[C@H]2CN=C(SCc3ccc(C#N)cc3)N21	13.4*	0.3	0.2	-1.4	-0.1	0.2	22.3*	12.0*
CCc1nc2ccc(C(=O)NCCN3CCNC3=O)cn2c1N(C)Cc1ccc(OC)cc1	14.1*	2.4	-0.3	-1.3	.	-2.2	22.4*	5.5
COC(=O)[C@]12CCCCC=C1N(CCC1=CCCCC1)C(=O)[C@H](CC(=O)NCc1cccc3ccccc13)C2	.	-2.1	-1.2	-1.9	.	-0.5	.	.
N#CCCN1CCN(C(=S)c2ccc(-c3ccc(Cl)c(Cl)c3)o2)CC1	8.7*	1.2	-0.1	-0.9	0.5	0.0	72.0*	30.2*
O=c1[nH]nc(SCc2nc3ccccc3s2)n1C1CC1	1.6	6.4	1.9	0.1	1.7	4.6	.	.
c1ccc2c(c1)c1cccc3ccc4cccc2c4c31	0.3	-3.6	0.3	-0.2	0.3	-2.2	.	.
Nc1nc(N)nc(-c2cc([N+](=O)[O-])ccc2O)n1	16.7*	-0.2	-0.5	-1.5	-1.1	-1.1	69.0*	51.5*
CC(C)OP(=O)(c1ccc(N(C)C)cc1)C(Nc1ccccc1)c1ccccc1 (stereo unspecified)	8.0*	-0.5	-0.4	-1.6	-1.2	-0.3	12.0	12.7*
Nc1cc2ccccc2oc1=O	2.3	0.6	-0.2	-0.4	-0.4	2.5	.	.
CCN(C[C@H]1N[C@@](C)(C(=O)OC)[C@H]2C(=O)N(Cc3ccccc3)C(=O)[C@@H]12)C(=O)Nc1ccc(F)cc1	15.3*	-1.1	0.6	-0.7	-0.5	0.5	25.3*	6.3
CC[C@@]12C(=O)N(c3ccc(C)cc3)C(=O)N1[C@H](c1ccc(Br)cc1)[C@@H]1C(=O)N(C(C)(C)C)C(=O)[C@@H]12	13.4*	-0.3	-0.3	-1.0	0.6	-0.9	28.1*	10.2*
COC(=O)[C@]1(C)N[C@H](CN(C)C(=O)Nc2ccc(C)cc2)[C@@H]2C(=O)N(Cc3ccccc3)C(=O)[C@@H]21	12.1*	3.1	0.4	-0.6	-0.8	0.8	25.4*	6.7
N#Cc1c(N)nc(SCc2ccncc2)c(C#N)c1-c1cccs1	9.9*	-7.2	-1.3	-1.9	-0.6	-3.4	-8.2	6.1
Nc1ccc2c(c1)C(=O)c1cc(N)c(Cl)cc1-2	-0.1	10.2	-0.1	-0.5	-0.6	1.7	.	.
CCc1c(-c2ccccc2Br)ncn1CCc1ccccc1OC	.	-1.5	-1.4	-2.1	.	-4.2	.	.
O=c1c2ccccc2n(Cc2ccccc2)n1[C@@H](Cc1ccccc1)Cn1cc(C2CCCC2)nn1	.	3.1	-0.9	-1.6	.	-0.8	.	.
SMILES	FXN GAA850 act	hgDAF12 agonist	DAX1 inh-1	ssDAF-12 act	DAX1 inh-2	hcDAF-12 act	GAA30 counter	FXN GAA850 conf
CCn1cnc2cc(NC(=O)c3ccco3)ccc21	2.4	8.9	3.3	0.7	2.1	0.6	.	.
O=C(CSc1nc2ccccc2c(=O)n1-c1ccc(Cl)cc1)NNC(=S)Nc1ccccc1	.	0.7	-1.1	-2.2	.	-0.1	.	.
N#CCCN1CCN(C(=S)c2ccc(-c3cccc(Cl)c3)o2)CC1	8.6*	2.7	0.9	-0.6	1.1	-0.6	74.2*	31.1*
Nc1ccc2c(c1)C(=NO)c1cc([N+](=O)[O-])ccc1-2	12.7*	-2.6	-0.8	-1.9	-2.1	-1.6	78.5*	34.5*
C=CCn1c(Cc2cccs2)nnc1SCC(=O)Nc1ccc(C)cc1	.	-2.4	-0.5	-1.5	.	-2.6	.	.
O=C(c1ccc(F)cc1F)N(Cc1ccccn1)CC1CCCO1 (stereo unspecified)	.	1.8	0.5	-1.1	.	-1.5	.	.
CCCCN1C(=O)/C(=C/C=C2/CC(C)(C)CN2C)SC1=S	8.6*	2.3	1.8	0.6	0.3	2.6	95.3*	32.7*
CCCC1CCC2(CCCN2CCOC(=O)Nc2ccccc2)CC1 (stereo unspecified)	.	-0.3	.	-0.8	.	0.9	.	.
O=C1[C@H]2[C@@H](c3ccc(F)cc3)N3C(=O)N(c4cccc(Cl)c4)C(=O)[C@@]3(Cc3ccccc3)[C@H]2C(=O)N1C1CCCCC1	9.3*	1.1	0.2	-1.3	-0.7	-1.2	13.3	7.0
CCCCNC(=O)C[C@H]1C[C@@]2(C(=O)OC)C(=C[C@H](C3CCCC3)O[C@@H]2C)N(Cc2cccc3ccccc23)C1=O	.	-0.3	-0.7	-1.2	.	-1.9	.	.
COc1ccc(/C=C2\SC(=S)N(CCC(=O)Nc3ccccc3C(=O)O)C2=O)cc1	-1.4	-1.9	-0.2	-0.8	-1.1	-2.8	.	.
Cc1ccc(/C=C/C(=O)NC2CCCCCCC2)o1	10.8*	6.9	1.6	-0.3	-0.6	-1.4	99.1*	48.8*
CC(C)C(NC(=O)c1ccc(C(C)(C)C)cc1)C(=O)N1CCC(C(N)=O)CC1 (stereo unspecified)	0.5	0.2	-0.6	-1.5	0.5	0.3	.	.
CCOc1nc(-c2ccccc2)ccc1-c1noc(-c2cccs2)n1	-2.8	1.9	-0.2	-0.7	1.9	-0.4	.	.
COc1ccccc1N1CCN(S(=O)(=O)c2ccc3c(c2)n(C)c(=O)c(=O)n3C)CC1	.	-1.9	-0.6	-0.8	.	-5.2	.	.
CCCCC(=O)N/N=C/c1ccc(Sc2cccc3cccnc23)o1	15.1*	-2.2	-0.4	-0.3	-0.1	-1.4	25.2*	7.7*
CC(=O)N1CCCN(C(=O)c2ccc3nc(Cc4ccccc4F)oc3c2)CC1	-0.2	-0.2	-0.7	-1.1	1.7	-1.5	.	.
